From PubChem BioAssay AID2796 (The Scripps Research Institute Molecular Screening Center, 2010)
About 8,000 (2.5%) of roughly 320,000 compounds were called active. The sample as a whole holds a higher share of actives than the screen did. A number with no mark means an inactive call. Cut-off read from the data, not from the text of the source: active = activation above about 47%; inactive = the rest.

What follows are compounds tested against Aryl hydrocarbon receptor (Homo sapiens) (UniProt P35869) (assay: AHR activators, primary screen, cell-based, luminescence, luciferase reporter, human (AID 2796;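 note: 0% = vehicle wells and 100% = reference agonist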)). Conditions: AHR-responsive luciferase reporter cells, at 5 µM, stronger effect = higher value.
Aryl hydrocarbon receptor (Homo sapiens), sequence (P35869 whole entry, looked up): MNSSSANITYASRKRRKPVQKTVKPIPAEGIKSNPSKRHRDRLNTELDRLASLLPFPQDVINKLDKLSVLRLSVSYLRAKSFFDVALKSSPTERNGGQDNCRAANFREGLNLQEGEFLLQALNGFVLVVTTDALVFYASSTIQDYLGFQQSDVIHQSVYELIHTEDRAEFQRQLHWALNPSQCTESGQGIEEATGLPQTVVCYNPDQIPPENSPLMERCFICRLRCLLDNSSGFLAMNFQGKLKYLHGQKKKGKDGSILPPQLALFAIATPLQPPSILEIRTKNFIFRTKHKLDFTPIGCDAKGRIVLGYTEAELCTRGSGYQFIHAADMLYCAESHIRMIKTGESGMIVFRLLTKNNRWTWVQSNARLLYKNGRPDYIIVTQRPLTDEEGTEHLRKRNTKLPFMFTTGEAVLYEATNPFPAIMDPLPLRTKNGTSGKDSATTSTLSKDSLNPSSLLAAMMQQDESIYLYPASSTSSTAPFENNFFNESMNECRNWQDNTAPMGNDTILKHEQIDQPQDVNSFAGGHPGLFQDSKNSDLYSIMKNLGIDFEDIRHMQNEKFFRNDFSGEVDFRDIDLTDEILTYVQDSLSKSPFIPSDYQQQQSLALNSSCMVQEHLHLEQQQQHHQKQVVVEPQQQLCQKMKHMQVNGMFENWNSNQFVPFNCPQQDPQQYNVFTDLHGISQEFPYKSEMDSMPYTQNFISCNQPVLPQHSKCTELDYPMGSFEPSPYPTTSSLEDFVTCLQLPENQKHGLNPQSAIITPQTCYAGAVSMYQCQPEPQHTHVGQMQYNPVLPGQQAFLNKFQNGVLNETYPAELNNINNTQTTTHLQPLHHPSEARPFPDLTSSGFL
Work on CC1(C)CC(=O)C=C(c2ccc3ncccc3c2)C1 yielded an activation of 8.47%.
CCCCNC(=O)C1CCCN(S(=O)(=O)c2ccc(S(=O)(=O)NCC(C)C)cc2)C1 (stereo unspecified) showed an activation of -3.28%.
With CC(=O)Oc1ccccc1C(=O)Nc1ncc([N+](=O)[O-])s1 the activation was 6.57%.
For Cc1c2cnn(-c3ccccc3)c(=O)c2c(C)n1CCCC(=O)N1CCN(C)CC1, the activation was -2.09%.
In the case of Nc1nonc1-c1noc(-c2ccc(Br)o2)n1, the activation is reported as 14.2%.
Cc1nnc(NC(=O)/C=C/c2ccco2)s1 was tested, and the activation was 120% (active).
CC(C)[C@H](NC(=O)N1CCn2c1nc1ccccc12)C(=O)NCc1ccc2c(c1)OCO2 gave an activation of 6.92%.
In the case of Cn1c(=NC(=O)c2ccco2)sc2cccc(F)c21, the activation is reported as 58% (active).
In the case of CC(C)n1ncc2c(C(=O)Nc3ccc(CC#N)cc3)cc(C3CC3)nc21, the activation is reported as 89.9% (active).
O=c1c(-c2ccc(Cl)cc2)[n+]([O-])c2ccccc2n1OCc1nc2ccccc2[nH]1 was tested, and the activation was 24.5%.
Compound COc1cc(/C=N/NC(=O)c2cccnc2)ccc1OC(=O)c1cccc(Br)c1 has an activation of 18.7%.
In the case of O=C(NCCNc1ccc([N+](=O)[O-])cc1Cl)c1ccccc1F, the activation is reported as -0.69%.
COc1ccc(NC(=O)C(CC(C)C)NS(=O)(=O)c2ccc3c(c2)CCN3C(C)=O)cc1OC (stereo unspecified) was tested, and the activation was 1.37%.
O=C(Nc1ccc(NC(=O)c2ccco2)c(Cl)c1)c1cccc([N+](=O)[O-])c1 was tested, and the activation was 2.52%.
CCC(C)C(=O)Nc1cc([N+](=O)[O-])ccc1Cl (stereo unspecified) was tested, and the activation was 12%.
In the case of CC(C)(C)OC(=O)C[C@@H]1C/C=C\C[C@@H](CC(=O)NCCO)C(=O)N[C@H](Cc2c[nH]c3ccccc23)COC1=O, the activation is reported as 0.32%.
Work on Cc1ccc(S(=O)(=O)NCC(=O)N(CC(=O)NC(C)(C)C)Cc2cccs2)cc1 yielded an activation of 3.31%.
Compound COc1ccc(Nc2nc(N)nc(CSC(=S)N3CCC(C)CC3)n2)cc1 has an activation of 25.5%.
With O=C(Nc1ccnc(-c2ccncc2)n1)c1cccs1 the activation was 55.7% (active).
In the case of Cc1nn(Cc2ccc(Cl)cc2)c(Cl)c1/C=N/NC(=O)CNc1ccccc1F, the activation is reported as 25%.
COc1ccc(N(CC(=O)NCc2ccc(F)cc2)C(=O)CCC(=O)Nc2nccs2)cc1 showed an activation of 0.66%.
O=C(COC(=O)c1ccc([N+](=O)[O-])o1)NC12CC3CC(CC(C3)C1)C2 was tested, and the activation was 0.67%.
For Cc1sc2ncnc(N3CCC(C(=O)Nc4nc5ccc(Cl)cc5s4)CC3)c2c1C, the activation was 12.5%.
For Nc1ccn(C2CC(O)C(CO)O2)c(=O)n1 (stereo unspecified), the activation was -4.38%.
S=c1[nH]nc(-c2ccncc2)n1/N=C/c1ccccc1Cl was tested, and the activation was 4.63%.
In the case of O=C(Cc1c(F)cccc1Cl)Nc1ncc([N+](=O)[O-])s1, the activation is reported as 48.5% (active).
O=C(Nc1ccc(Cl)cc1)N1CCc2[nH]c3ccccc3c2C1 was tested, and the activation was 25.4%.
Work on O=C(O)c1ccccc1C(=O)Nc1nc(-c2ccccc2)cs1 yielded an activation of 1.84%.
Cc1c2cnn(CC(=O)NCc3ccccn3)c(=O)c2c(C)n1Cc1ccc(Cl)cc1 was tested, and the activation was 1.4%.
N#CCSc1nc2ccc(N3CCOCC3)cc2c(=O)n1CCc1ccccc1 showed an activation of 1.4%.
Brc1ccc2c(c1)[C@H]1OCC[C@H]1[C@@H](c1cccs1)N2 was tested, and the activation was 77.4% (active).
For COc1ccc2cc(C(=O)O)n(CC(=O)c3ccccc3)c2c1, the activation was 18.9%.
O=C(NC(CC(=O)N1CCN(c2ccccc2)CC1)c1ccccc1)c1ccccc1Cl (stereo unspecified) was tested, and the activation was -0.75%.
In the case of [O-][N+]12CCCCC1CCCC2CO (stereo unspecified), the activation is reported as -0.51%.
With CCCCn1c(N)c(N(Cc2ccccc2OC)C(=O)COc2cc(C)ccc2Cl)c(=O)[nH]c1=O the activation was 4.71%.
Compound COc1ccc(Cc2nnc(SCC(=O)Nc3ccc(C)c(Cl)c3)[nH]c2=O)cc1 has an activation of -0.12%.
In the case of COc1ccc(-c2cc(-c3ccc(N)cc3)nc(N)c2C#N)cc1OC, the activation is reported as 79.4% (active).
COCCN(Cc1ccccc1)C(=O)Cc1ccc(S(=O)(=O)N2CCOCC2)s1 was tested, and the activation was 0.03%.
O=C(Nc1ccc2c(c1)OCO2)c1sc2cc(Cl)ccc2c1Cl showed an activation of 33.1%.
For CCc1ccccc1NC(=O)c1ccc2snnc2c1, the activation was 0.7%.
With CC(C)OC(=O)CN1C(=O)C(=O)c2ccccc21 the activation was 101% (active).
In the case of Cc1c(C(=O)Nc2cccc(Cl)c2)cn2c(nc3ccccc32)c1C#N, the activation is reported as 7.03%.
With CC(=O)Nc1ccc(NC(=O)CCN2C(=O)C3CC=CCC3C2=O)cc1 (stereo unspecified) the activation was -0.48%.
CC(C)C(C(=O)NCc1ccco1)N(CC1CCCO1)C(=O)CNS(=O)(=O)c1ccc(F)cc1 (stereo unspecified) showed an activation of -0.85%.
Cc1nc(-c2ccccc2)cn2c1nc1ccccc12 was tested, and the activation was 77% (active).
With Cc1ccc(Cl)cc1NC(=O)C1CCCN(c2cnccn2)C1 (stereo unspecified) the activation was 80% (active).
COc1ccc2oc(-c3cccc(NC(=O)CSc4ccc(Cl)cc4)c3)nc2c1 was tested, and the activation was 28.6%.
COc1ccc([N+](=O)[O-])cc1-c1nc2ccccc2nc1-c1ccccc1 was tested, and the activation was 3.27%.
With O=C(Nc1ccc(Br)cc1F)C1CC(=O)N(C2CCCCC2)C1 (stereo unspecified) the activation was 0.73%.
Work on CC1CCCN(S(=O)(=O)c2ccc(N(C(=O)c3cnccn3)C(C(=O)NC3CCCCC3)c3cccs3)cc2)C1 (stereo unspecified) yielded an activation of 2.59%.
In the case of CCC(=O)/C=C1\Sc2ccccc2N1CC, the activation is reported as 47.6% (active).
CC1(C)CC(=O)C=C(NCCN2CCNCC2)C1 gave an activation of 3.32%.
In the case of COc1ccc(-c2csc(NC(=O)COC(=O)Cc3ccc(Cl)cc3Cl)n2)cc1, the activation is reported as 34.2%.
Cc1nc2c(c(C)nn2-c2ccccc2)c(C)c1C showed an activation of 45.6%.
Cn1c(-c2ccc(C(=O)c3ccccc3)s2)nc2ccccc21 gave an activation of -15%.
Compound Cc1ccc(CN(Cc2cccnc2)C(=S)Nc2cc(Cl)ccc2C)cc1 has an activation of 2.1%.
Work on COC(=O)c1sccc1NC(=O)c1ccc(Cl)cc1 yielded an activation of 37.4%.
In the case of CCCCCc1ccc(-c2ccc(C(=O)O)cc2)nc1, the activation is reported as -9.97%.
In the case of CC(=O)c1sc2nc(SCC(=O)N3CCCCC3)[nH]c(=O)c2c1C, the activation is reported as 15.1%.
In the case of Cc1noc(C)c1CSCC(=O)Nc1nc2ccc(Oc3ccccc3)cc2s1, the activation is reported as 17.8%.
For COc1cccc(/C=C/c2ccc3ccccc3n2)c1OC(C)=O, the activation was 8.53%.
